In PubChem BioAssay one finds outcome data, which are given here for 40 compounds.

Entries with a potency or affinity are not part of this list. The source made the active and inactive calls. No rule for the calls is given here.

The first test is described as follows: A549 cell cytotoxicity, dose response, cytotoxicity control, plate reader, cherry-pick, antagonist series (AID 743412). The settings on record: series mostly up to 26 µM.
For `COc1ccc(N(CC(=O)NCc2cccs2)S(=O)(=O)c2ccc(C(C)=O)cc2)cc1`, the call was inactive.
As to `Cc1noc2ncnc(Sc3ccc(Br)cc3)c12`, the result was inactive.
For `Cc1ccc(S(=O)(=O)N2[C@@H](CO)CO[C@H]2CC(=O)OCc2ccccc2)cc1`, the result was inactive.

The nature of a further test: toxicity toward HepG2 liver cells – cell-based, plate reader, cherry-pick, antagonist series, cytotoxicity control, dose response (AID 743416). The conditions noted are these: series mostly up to 26 µM.
For `CN(C)S(=O)(=O)c1cccc(NC(=O)COc2ccccc2C(=O)Nc2ccccc2)c1`, the compound was called inactive.
With `Cc1ccc(C(=O)Nc2ccc3c(c2)OCCO3)cc1`, the compound was called inactive.
On the same count and under the same terms, then `CCOc1ccc(C(=O)NCCc2ccccc2)cc1`, with “inactive”; and `O=C(O)c1cccc(COc2ccc(CO)cc2Cl)c1`, with “inactive”.
Consider `O=C(c1ccccc1)N1CCSc2sccc2C1=O`, for which the result was inactive.
For `O=C(Cc1ccncc1)NCC[C@H]1CC[C@H](NC(=O)C2CCCC2)[C@H](CO)O1`, the compound was called inactive.
`Cc1ccccc1-c1ccc([C@H]2[C@@H](CO)N3CCCCN(S(=O)(=O)c4ccc(F)cc4)C[C@@H]23)cc1`: the call was inactive.
Turning to `CC(=O)c1ccc(NC(=O)c2noc3c2CCC3)cc1`, the outcome was inactive.
On the same count and under the same terms, then `CO[C@@H]1CN(C)C(=O)c2cc(NC(C)=O)ccc2OC[C@@H](C)N(Cc2ccc(F)cc2)C[C@@H]1C`, with “inactive”.
As to `Cc1ccc(Nc2nc3ccccc3s2)c(C)c1`, the compound was called inactive.
The same measure, in the same setting: the same measure for `O=C(Nc1ccc(-c2nc3cccnc3s2)cc1)C1CCCO1` (stereo not given): “inactive”; for `O=C(Nc1ccc(Cl)cc1Cl)c1ccc2c(c1)OCCO2`: “inactive”.
For the compound `CCCCc1ccc(NC(=O)c2cnccn2)cc1`, the call was inactive.
The same measure, in the same setting: the same measure for `O=C1CC(c2ccc3c(c2)OCO3)Sc2nc3ccccc3n21` (stereo not given): “inactive”.
As for `Cc1cccc(-c2ccc([C@H]3[C@@H](CO)N4CCCCN(C(=O)c5cccnc5)C[C@@H]34)cc2)c1`, the call was inactive.
With `N#C[C@@H]1[C@H](c2ccc(C#Cc3ccccc3F)cc2)[C@@H](CO)N1C(=O)C1CC1`, the call was inactive.
In the case of `C[C@H](CO)N1C[C@H](C)[C@H](CN(C)C(=O)Nc2cccc3ccccc23)OCCCC[C@H](C)Oc2ccc(NC(=O)c3ccccc3)cc2C1=O`, the outcome was inactive.
For `O=C(COc1ccc2c(c1)CCC2)Nc1ccccn1`, the compound was classed as inactive.
In the case of `CSc1nnc(NC(=O)c2ccc3c(c2)OCO3)s1`, the call was inactive.
In the case of `C[C@H](CO)N1C[C@H](C)[C@H](CN(C)C(=O)Nc2ccccc2)OCCCC[C@H](C)Oc2ccc(NC(=O)Nc3ccc4c(c3)OCO4)cc2C1=O`, the result was inactive.
`Cc1ccc(C)c(S(=O)(=O)N(C(=O)c2ccncc2)c2ccc(OC(=O)c3ccncc3)cc2)c1`: the result was inactive.
`COc1ccc(S(=O)(=O)Nc2ccc3c(c2)C(=O)N([C@@H](C)CO)C[C@@H](C)[C@H](CN(C)C(=O)Nc2cccc4ccccc24)OCCCC[C@H](C)O3)cc1`: the compound was classed as inactive.
On to `COc1ccc(-c2cc(-c3ccccc3)no2)cc1`, for which the result was inactive.
Turning to `COc1ccc(-n2ncc3c(N(C)C4CCCCC4)ncnc32)cc1`, the outcome was inactive.
Still for that read-out and setting: the same measure for `CCOc1ccc(-c2ccc(SCC)nn2)cc1`: “inactive”.
Turning to `Nc1ccc(-c2nc3ccc(N)cc3s2)cc1`, the outcome was inactive.
As for `Clc1ccc(-c2cc(-c3ccccn3)on2)c(Cl)c1`, the result was inactive.
Regarding `CCc1ccc2oc(-c3ccc(N)cc3)nc2c1`, the result was inactive.
On the same count and under the same terms, the same measure for `Cc1cc(C(=O)CSc2nnc3ccccn23)c(C)n1-c1ccccc1`: “inactive”.
On the same count and under the same terms, the same measure for `CC(=O)N1CCCCN2[C@H](CO)[C@H](c3ccc(-c4cccc(C)c4)cc3)[C@@H]2C1`: “inactive”; for `CC(C)CCNC(=O)C(c1ccc(O)cc1)N(Cc1cccs1)C(=O)C1COc2ccccc2O1` (stereo not given): “inactive”; for `Cc1ccnc(NC(=O)CCC(=O)c2cccs2)c1`: “inactive”.
On to `C[C@@H]1CN([C@@H](C)CO)C(=O)c2cccc(NC(=O)Nc3ccc(C(F)(F)F)cc3)c2O[C@@H]1CN(C)C(=O)Nc1cccc2ccccc12`, for which the outcome was inactive.
Consider `CC1CCN(c2ccc(-c3cccs3)nn2)CC1`, for which the compound was called inactive.
Turning to `CCCNC(=O)N1[C@H](C#N)[C@H](c2ccc(C#Cc3ccc(F)cc3)cc2)[C@H]1CO`, the call was inactive.
Same read-out and setting: then `CCCNC(=O)COC(=O)c1ccccc1C(=O)c1ccc(Cl)c([N+](=O)[O-])c1`, with “inactive”.
The same measure, in the same setting: then `COCC(=O)N1CCCCN2[C@H](CO)[C@H](c3ccc(-c4cccc(C)c4)cc3)[C@@H]2C1`, with “inactive”.
